Data published in PubChem BioAssay (EPA / NIEHS).
Activity calls are given as the source filed them. Rule for the calls: active = hit-call score of the fitted dose curve at least 0.9, where 1 is the maximum; inactive = score below 0.9.

Target: Myc proto-oncogene protein (Homo sapiens) (UniProt P01106)
Test: ATG_Myc_CIS: Attagene CIS-FACTORIAL HepG2 Assay for human Myelocytomatosis (Myc) Proto-Oncogene Transcription Factor (AID 2282990)
Conditions: HepG2, Attagene cis-reporter transcription factor activity; actives raise or lower the signal
Experimental: ATG_CIS is a cell-based, multiplexed-readout assay that uses HepG2, a human liver cell line, with measurements taken at 24 hours after chemical dosing in a 24-well plate.ATG_Myc_CIS is one of 52 assay component(s) measured or calculated from the ATG_CIS assay. It is designed to make measurements of mRNA induction, a form of inducible reporter, as detected with fluorescence intensity signals by Reverse transcription polymerase chain reaction (RT-PCR) and Capillary electrophoresis technology.Data from the assay component ATG_Myc_CIS was analyzed into 1 assay endpoint. This assay endpoint, ATG_Myc_CIS, was analyzed with bidirectional fitting relative to DMSO as the negative control and baseline of activity. Using a type of inducible reporter, measures of mRNA for gain or loss-of-signal activity can be used to understand the reporter gene at the transcription factor-level as they relate to the gene MYC. Furthermore, this assay endpoint can be referred to as a primary readout, because this assay has produced multiple assay endpoints where this one serves a reporter gene function. To generalize the intended target to other relatable targets, this assay endpoint is annotated to the dna binding intended target family, where the subfamily is basic helix-loop-helix leucine zipper.
Human liver HepG2 cells are transiently transfected with multiple reporter transcription units (MRTUs) in 6-well plates using FuGene 6 reagent (Roche; 3 ml FuGene/1 mg DNA). The MRTU constructs are regulated by a cis-regulating element (promoter). […] A major difference between the CIS and TRANS system is that in CIS activities of endogenous TFs are measured, whereas the TRANS assay evaluates changes in activities of exogenous, chimeric NR-Gal4 proteins. […] At the end of 24 hour incubation, total RNA was isolated using TriZol reagent (Invitrogen). The isolated RNA is then reverse-transcribed using oligo(dT) primer and Mo-MLV reverse transcriptase (Invitrogen) with DNAse I (Ambion) treatment for 30 min. The one-tenth of the produced cDNA was amplified by PCR using Taq DNA polymerase (Invitrogen) and two reporter sequence-specific primers. The PCR products were fluorescently labeled by primer extension with 6-arboxyfluorescein (6-FAM) 5'-labeled reporter sequence-specific primer (2 min at 95 C, 20 s at 68 C and 10 min at 72 C) and these products were digested with 5U of HpaI (New England Biolabs) for 2h at 37 C. The fragments were purified using Qiaquick PCR columns (Qiagen), analyzed on an ABI 3130xL genetic analyzer (Applied Biosystems) with peak positions identified by using a set of X-rhodamine (ROX)-labeled MapMarker1000 molecular weight standards (BioVentures). The raw capillary electrophoresis data was processed using Attagraph software (Attagene).

Sequence of Myc proto-oncogene protein (Homo sapiens) (P01106 whole entry, looked up): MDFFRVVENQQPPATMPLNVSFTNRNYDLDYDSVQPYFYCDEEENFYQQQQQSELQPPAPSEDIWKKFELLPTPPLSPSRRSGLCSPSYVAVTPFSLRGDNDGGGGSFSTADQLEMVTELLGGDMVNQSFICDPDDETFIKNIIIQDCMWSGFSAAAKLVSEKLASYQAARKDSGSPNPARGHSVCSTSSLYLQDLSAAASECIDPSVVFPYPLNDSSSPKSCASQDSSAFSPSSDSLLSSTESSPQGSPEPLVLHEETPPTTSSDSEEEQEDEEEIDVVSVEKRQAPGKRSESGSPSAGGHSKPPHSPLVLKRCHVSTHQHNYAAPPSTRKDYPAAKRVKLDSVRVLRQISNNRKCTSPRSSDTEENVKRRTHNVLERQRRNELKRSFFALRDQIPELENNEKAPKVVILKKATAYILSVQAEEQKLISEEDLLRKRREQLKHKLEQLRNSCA

| Structure (SMILES) | outcome | AC50 |
| --- | --- | --- |
| Cc1ccc(C2OC[C@@H]3OC(c4ccc(C)cc4)O[C@H]([C@H](O)CO)[C@@H]3O2)cc1 (stereo not given in full) | inactive | – |
| COC(=O)/C=C\C(=O)O | inactive | – |
| CCCCNc1ccc(NCCCC)c2c1C(=O)c1ccccc1C2=O | inactive | – |
| ON(Cc1ccccc1)Cc1ccccc1 | inactive | – |
| CCCCC(CC)COC(=O)c1ccccc1 (stereo not given) | inactive | – |
| C=C(C)C(=O)OCCO | inactive | – |
| C=C(C)c1cccc(C(C)(C)N=C=O)c1 | inactive | – |
| CC(=O)[C@H]1[C@H](C#N)C[C@H]2[C@@H]3CC=C4C[C@@H](O)CC[C@]4(C)[C@H]3CC[C@@]21C | inactive | – |
| C=C(C)[C@@H]1CCC2=CCC[C@@H](C)[C@]2(C)C1 | inactive | – |
| CC(C)c1ccc2c(c1)CC[C@H]1[C@](C)(CN)CCC[C@]21C | inactive | – |
| O=S(=O)(O)c1ccccc1C=Cc1ccc(-c2ccc(C=Cc3ccccc3S(=O)(=O)O)cc2)cc1 | inactive | – |
| C=CC(=O)NC(C)(C)CS(=O)(=O)O | inactive | – |
| CC(C)=CCCC(C)C=O (stereo not given) | inactive | – |
| FC(F)=C(F)OC(F)(F)C(F)(F)C(F)(F)F | inactive | – |
| CC(=O)Nc1ccc2c(c1)Cc1cc(NC(C)=O)ccc1-2 | inactive | – |
| C=C[Si](C)(C)O[Si](C)(C)C=C | inactive | – |
| CCCCCCCCO[C@@H]1O[C@H](CO)[C@@H](O)[C@H](O)[C@H]1O | inactive | – |
| CC1=NC(C)OC1C (stereo not given) | inactive | – |
| CC(CC=O)CCCC(C)(C)O (stereo not given) | inactive | – |
| CC1(C)O[C@@H]2C[C@H]3[C@@H]4C[C@H](F)C5=CC(=O)C=C[C@]5(C)[C@@]4(F)[C@@H](O)C[C@]3(C)[C@]2(C(=O)CO)O1 | inactive | – |

| Structure (SMILES) | outcome | AC50 |
| --- | --- | --- |
| CC=CC(F)(F)C(F)(F)C(F)(F)F | inactive | – |
| Nc1ccc(Cl)cc1Cl | inactive | – |
| O=S(=O)(O)CC(O)CCl (stereo not given) | inactive | – |
| CCOC(=O)N1CCC(=C2c3ccc(Cl)cc3CCc3cccnc32)CC1 | inactive | – |
| C=C[C@](C)(O)CC[C@@H]1[C@@]2(C)CCCC(C)(C)[C@@H]2CC[C@@]1(C)O | inactive | – |
| CC(C)c1ccc(C=O)cc1 | inactive | – |
| c1ccc(CCCc2ccncc2)cc1 | inactive | – |
| CCCCCCCCCCCCCCCC[N+](C)(C)CC | – | 8.97 µM (active) |
| C[Si](C)(CCCN)O[Si](C)(C)CCCN | inactive | – |
| COc1ccc(-c2coc3cc(O)ccc3c2=O)cc1 | inactive | – |
| COc1ccc(C(Cl)=C(c2ccc(OC)cc2)c2ccc(OC)cc2)cc1 | inactive | – |
| C[C@]12C=CC(=O)C=C1CC[C@@H]1[C@@H]2[C@@H](O)C[C@@]2(C)[C@H]1CC[C@]2(O)C(=O)CO | inactive | – |
| CCCCCC/C=C/C=O | inactive | – |
| O=C1CCCCCCCCCCC(=O)OCCO1 | inactive | – |
| O=C1CCCCCCCCCCCCCCCO1 | inactive | – |
| O=C1OC(=O)c2cc(Oc3ccc4c(c3)C(=O)OC4=O)ccc21 | inactive | – |
| C=COCCCC | inactive | – |
| CC(C)=CCC[C@H](C)CCO | inactive | – |
| CCCCC(CC)COCC1CO1 (stereo not given) | inactive | – |
| Cc1c(C)c([N+](=O)[O-])c(C(C)(C)C)c([N+](=O)[O-])c1C | inactive | – |
